This passage reports Potency and activity change, negative = thiol reactive results from PubChem BioAssay (NCATS).

Where “and” joins values, the source holds several entries; their conditions need not be identical. Equal entries are not always repeated. Records with an inconclusive call do not appear. Where a call stands in place of a potency, no number is given. Calls of active or inactive are those of the source. The call rests on the fitted dose curve; in most records, active means well fitted inhibition curve with a large enough effect; inconclusive means small, poorly fitted or top-dose-only effect; inactive means no such curve, though single readings can be large or run the other way.
Potency means the concentration at half of the fitted maximal effect.

The experiment in a line: Primary fluorescence-based thiol-reactive (MSTI) qHTS assay for identification of artifact compounds. (AID 1845221). Further: nearly all actives have a fitted effect of over 65% in size.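 On activity change, negative = thiol reactive: thiol-reactive compounds lower the probe fluorescence signal.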 The settings on record: MSTI thiol-reactivity probe, 1 h; series mostly up to 53.8 µM. The source says: PI: Alexander Tropsha Ph.D.
UNC Eshelman School of Pharmacy
University of North Carolina, Chapel Hill, North Carolina
Hits from high-throughput screening (HTS) of chemical libraries are often false positives due to their interference with the assay detection technology. In response to this problem, we generated the largest publicly available library of chemical liabilities and developed a free webtool to predict HTS artifacts, both of which are described herein. More specifically, we generated, curated, and integrated HTS datasets for thiol reactivity, redox activity, and luciferase (firefly and nano) activity. Using these curated datasets, we developed and validated several Quantitative Structure-Interference Relationship (QSIR) models to predict nuisance behavior. […] These models were employed for virtual profiling of the National Center for Advancing Translational Science's (NCATS) in-house library, and 256 compounds for each assay were selected for the experimental validation of nuisance behavior. The BA for these external predictions ranged from 58 to 78% for compounds within the applicability domains of the models. […] The models developed in this study, along with aggregation models previously developed by our group (SCAM Detective) were implemented in "Liability Predictor," an online tool which may be used as part of chemical library design or for triaging HTS hits. Both the models and the curated datasets are publicly available at https://liability.mml.unc.edu/.
SEQUENCE No. (e.g., 1, 2, 3, etc.); […] (e.g., Cells, Incubation, Reagent, etc.); VALUE; DESCRIPTION.
1; Reagent; 4 uL; […].
2; Compounds and control; 16 nL; Kalypsis pin tool (Wako USA) equipped with a 1536-well pin head.
4; Detection; Fluorescence, ViewLux microplate reader, 525 nm excitation, 598 nm emission.
NOTES (numbers refer to Sequence numbers above)
1. Assays determining (E)-2-(4-mercaptostyryl)-1,3,3-trimethyl-3H-indol-1-ium (MSTI) reactivity were performed as previously described in the literature with modifications for the quick identification of compounds reacting with thiol. In brief, 4 uL of MSTI or positive control Acetyl-MSTI (final concentrations of 4 uM and 4 uM, respectively) in assay buffer (2% DMSO in 1X PBS pH 7.4) was dispensed into all wells of a 1536-well assay plate (solid-bottom black plate; Greiner Bio One, Monroe, NC).
2. A Wako Pin-tool (Wako Automation, Richmond, VA) was used to transfer 16 nL of compounds (consisting of 7-plates in qHTS format, final concentration range 18.3 nM to 114 uM) or control MLS001163887 (final concentration range 1.22 nM to 40 uM).
3. Plates were centrifuged (121xg, 15 seconds) and incubated for 1 hour at room temperature protected from light.
4. Samples were read for fluorescence (Ex/Em = 525(20)/598(25) nm) on a ViewLux CCD imager (PerkinElmer). Data were normalized to Acetyl-MSTI (0% activity) and MSTI (100% activity) and the resulting percent inhibition data were fitted to a 4-parameter Hill equation using NCATS in-house software.
In general terms: qHTS replaces the single test concentration by a dilution series.
With `COC(=O)[C@]12C(=O)C(C)=C(O)[C@@]1(C)C(C)=CC1[C@@]34CC[C@@H](OC(C)=O)C(C)(C)C3[C@H](C[C@]12C)OC4=O` (stereo not given in full), the Potency entry is “inactive”. Regarding `CC(C)Nc1cc(-c2c[nH]c(C(=O)N[C@H](CO)c3cccc(Cl)c3)c2)c(Cl)cn1`, the Potency entry is “inactive”.

For `CC1(CO)CC[C@]2(C(=O)O[C@@H]3O[C@H](CO)[C@@H](O)[C@H](O)[C@H]3O)CC[C@]3(C)C(=CCC4[C@@]5(C)CC[C@H](O[C@@H]6O[C@H](C(=O)O)[C@@H](O)[C@H](O)[C@H]6O)C(C)(C)C5CC[C@]43C)C2C1` (stereo not given in full), the activity change, negative = thiol reactive is -2.52% [at 11.5 µM] (inactive).

Take `CC(=O)OCC(=O)O[C@@H]1[C@H]2[C@@H](OC(=O)c3ccccc3)[C@@H](C)C[C@]2(O)[C@H](OC(C)=O)C2(C)[C@H]3CC(C)(C)C(=O)[C@@H]3CC1(OC(C)=O)[C@@H]2OC(C)=O` (stereo not given in full): the Potency entry was “inactive”.

Regarding `C=C1[C@@H]2CC[C@@]3(C)[C@H](c4ccoc4)OC(=O)C[C@]13O[C@H]1CC(=O)C(C)(C)[C@H](CC(=O)OC)[C@]12C`, the Potency result is “inactive”.

On to `CC1CCC2(C(=O)OC3OC(CO)C(O)C(O)C3O)CCC3(C(=O)O)C(=CCC4C5(C)CCC(OC6OC(C)C(O)C(O)C6O)C(C)(C)C5CCC43C)C2C1C` (stereo not given), for which the Potency entry is “inactive”.

Consider `CC1=CC(=O)C2C(C)(C)CCCC2(C)C12CCC1(COC(=O)C1)O2` (stereo not given), for which the Potency was 7.36 µM (active). As to `CC[C@H]1OC(=O)[C@H](C)[C@@H](OC2C[C@@](C)(OC)[C@@H](O)[C@H](C)O2)[C@H](C)[C@@H](OC2O[C@H](C)C[C@H](NC)[C@H]2O)[C@](C)(O)C[C@@H](C)CN(C)[C@H](C)[C@@H](O)[C@]1(C)O` (stereo not given in full), the Potency result is “inactive”.

In the case of `CC[C@H]1OC(=O)C[C@@H](O)[C@H](C)[C@@H](O[C@@H]2O[C@H](C)[C@@H](O)[C@H](N(C)C)[C@H]2O)[C@@H](CCN2C[C@H](C)C[C@H](C)C2)C[C@@H](C)C(=O)/C=C/C(C)=C/[C@@H]1CO[C@@H]1O[C@H](C)[C@@H](O)[C@@H](OC)[C@H]1OC`, the Potency entry is “inactive”. Turning to `CC1OC(OC2C(C)OC(OC3C(OC(=O)/C=C/c4ccc(O)cc4)C(CO)OC(OC4(COC(=O)/C=C/c5ccc(O)cc5)OC(CO)C(O)C4O)C3OC3OCC(O)(CO)C3O)C(O)C2O)C(O)C(O)C1O` (stereo not given), the activity change, negative = thiol reactive was 1.76% [at 11.5 µM] (inactive). As to `COc1c(C)c(C(=O)c2ccc(N)c(C(=O)O)c2)n2ccccc12`, the Potency was 4.74 µM (active) and 5.32 µM (active).

For `COC1CC(=O)C23C(=O)NC(CC(C)C)C2C(C)C(C)=CC3/C=C(\C)CCC1O` (stereo not given), the Potency entry is “inactive”. In the case of `COC(=O)[C@@]1(C)CC[C@]2(C(=O)O[C@@H]3O[C@H](CO)[C@@H](O)[C@H](O)[C@H]3O)CC[C@]3(C)C(=CCC4[C@@]5(C)CC[C@H](O[C@@H]6O[C@H](C(=O)O)[C@@H](O)[C@H](O)[C@H]6O)C(C)(C)C5CC[C@]43C)[C@@H]2C1` (stereo not given in full), the activity change, negative = thiol reactive is 77.9% [at 11.5 µM] (inactive). Consider `CCC(C)(O)C(O)C(=O)OCc1ccc(O[C@@H]2O[C@H](CO)[C@@H](O)[C@H](O)[C@H]2O)cc1` (stereo not given in full), for which the Potency entry was “inactive”. As to `C#C[C@]1(O)CC[C@H]2[C@@H]3CCC4=C/C(=N/O)CC[C@@H]4[C@H]3CC[C@@]21CC`, the Potency entry was “inactive”. On the same count and under the same terms, the result for `CC1CC(O)C2(C)C(C(=O)O)=CCCC2C1(C)CCc1ccoc1` (stereo not given) reads “inactive”; that for `C[C@@H]1O[C@@H](OC[C@H]2O[C@@H](OCCc3ccccc3)[C@H](O)[C@@H](O)[C@@H]2O)[C@H](O)[C@H](O)[C@H]1O`, 2.6 µM (active).

Turning to `O=C1NCc2nc3ccccc3c(=O)n2C1Cc1c[nH]c2ccccc12` (stereo not given), the Potency entry was “inactive”. The same measure, in the same setting: the result for `C=C1CCC2C(OC(=O)C2(O)COC(C)=O)C2C(=C)C(O)CC12` (stereo not given) reads 7.36 µM (active); that for `CC(C(=O)O)C1CCC2(C)C3C(=O)C=C4C(CCC(=O)C4(C)C)C3(C)CCC12C` (stereo not given), “inactive”; that for `CC(=O)N1c2ccccc2C2(O)CC3C(=O)NC(CC(C)C)C(=O)N3C12` (stereo not given), “inactive”. Still for that read-out and setting: the result for `CC(CCC1C(C(=O)O)=CC(=O)CC1(C)C)O[C@@H]1O[C@H](CO)[C@@H](O)[C@H](O)[C@H]1O` (stereo not given in full) reads 5.85 µM (active); that for `COc1cc(/C=C/C(=O)O[C@H]2[C@H](OC(=O)/C=C/c3cc(OC)c(O)c(OC)c3)O[C@H](CO[C@@H]3O[C@H](CO)[C@@H](O)[C@H](O)[C@H]3O)[C@@H](O)[C@@H]2O)ccc1O`, “inactive”; that for `CC1=C2C(=O)O[C@@H](c3ccoc3)[C@]2(C)CCC1`, “inactive”.

Take `CC(=O)O[C@H]1CC[C@@]2(CI)C(=CC[C@@H]3[C@@H]2CC[C@]2(C)[C@@H]([C@H](C)CCCC(C)C)CC[C@@H]32)C1`: the activity change, negative = thiol reactive is -0.863% [at 11.5 µM] (inactive). For the compound `Nc1nonc1C(=Nc1ccc(F)c(Cl)c1)NO`, the Potency result was “inactive”. On the same count and under the same terms, the result for `C/C=C/C1=CC2=C(CO1)C(=O)[C@](C)(O)[C@H](OC(=O)c1c(O)cc(OC)c(O)c1C)C2` reads 1.03 µM (active); that for `C=CC1(C)CC(OC(=O)C(=C)C(O)COC(C)=O)C(C(=C)C(=O)OC)C(O)C1C(=C)CO` (stereo not given), “inactive”. Same read-out and setting: the result for `NS(=O)(=O)NCCNc1nonc1C(=Nc1ccc(F)c(Br)c1)NO` reads “inactive”; that for `C[C@H](NCc1ccc(OCc2ccccc2F)cc1)C(N)=O`, “inactive”; that for `C(#Cc1cccc(CN2CCOCC2)c1)CCN1CCCCC1`, “inactive”.

Turning to `C/C=C(/C)C(=O)O[C@H]1C=C(C)C[C@H](OC(=O)c2ccc(O)cc2)C2[C@](O)(C(C)C)CC[C@@]21C` (stereo not given in full), the Potency entry was “inactive”. In the case of `COCCN(C)Cc1ccc2nc3sc(C(=O)N(C)C4CCCCC4)cn3c2c1`, the Potency entry is “inactive”. On the same count and under the same terms, the result for `C=C1C(=O)O[C@H]2[C@H]1[C@@H](OC(=O)C(C)CO)C[C@@]1(C)[C@H](O)CCC(=O)[C@H]21` (stereo not given in full) reads “inactive”; that for `CN(C)C/C=C/C(=O)Nc1ccc(C(=O)Nc2cccc(Nc3ncc(Cl)c(-c4c[nH]c5ccccc45)n3)c2)cc1`, “inactive”; that for `COCCCNCC1COc2ccccc2O1` (stereo not given), “inactive”. On the same count and under the same terms, the result for `C=C1CC2(C(=O)O)CC1CCC2C1(C)CCCC2(C)C(=O)OC(O)C21` (stereo not given) reads “inactive”; that for `C=C(C)C1CC2(CO)C(=CC1=O)CCC(O)C2C` (stereo not given), “inactive”; that for `OC[C@H]1O[C@@H](OC(CCCCc2ccc(O)cc2)CCc2ccc(O)cc2)[C@H](O[C@@H]2OC[C@](O)(CO)[C@H]2O)[C@@H](O)[C@@H]1O` (stereo not given in full), “inactive”. Turning to `CCC[C@@H]1C[C@@H](C(=O)N[C@@H]([C@H]2O[C@H](SC)[C@H](OP(=O)(O)O)[C@@H](O)[C@H]2O)[C@H](C)Cl)N(C)C1`, the Potency entry was “inactive”.
